Screening results deposited in PubChem by Broad Institute.
Tgondii IFNg: blocks Toxoplasma gondii growth in the presence of IFN-gamma; Toxoplasma gondii growth in IFN-gamma-treated host cells; active compounds read low; activity change, negative = inhibition, % (concentration not given with the values); hit rate 3.8% among 69,000; AID 1259416; in the data active = activity change below about -70%, passing the limit was not always enough;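 note: host cells are HeLa cells infected with Toxoplasma gondii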
The depositor's hits bear a star. The sample as a whole holds a higher share of hits than the screen did.

SMILES	Tgondii IFNg
Nc1ccc(C(=O)CN2C(=O)CSC2=O)cc1	-17.6
CO[C@@H]1CCN(c2nnc(C)s2)C[C@@H]1Cc1ccccc1	64.3
COc1ccc(CN2CCC3(CC2)CN(C(=O)Cc2ccc(Cl)cc2)C3)cc1F	-16.7
CCCc1cnc(N2CCN(C(=O)c3c(-c4ccccc4)noc3C)CC2)nc1	-81.7*
COc1cc2nccc(Oc3ccc(NC(=O)Nc4ccc(F)cc4F)c(F)c3)c2cc1OC	-75.0*
O=C(Nc1ccccc1Br)N1CCC2(CC1)Nc1cc(F)ccc1-n1cccc12	90.7
CN(CCC(O)c1ccccc1)c1cc(N2CCOCC2)ncn1 (centres undefined)	-3.5
CCOC(=O)C1CCCN(C(=O)c2cc3cccnc3n(Cc3ccc(F)cc3)c2=O)C1 (centres undefined)	-5.8
COCCN1C(=O)C2(CCOCC2)c2cc(NCc3ccco3)ccc21	-4.0
CCOC(=O)c1[nH]c(C)c(C(=O)OCC)c1C	146.1
O=C(NCC(c1ccccc1)c1c[nH]c2ccccc12)c1ccc(C(F)(F)F)cc1 (centres undefined)	-88.1*
CC(=O)N1CCO[C@H]2CN(S(=O)(=O)Cc3ccccc3)CC[C@@H]2C1	-2.1
O=C(c1ccc(F)cc1)N1CCN(S(=O)(=O)c2cc3c4c(c2)CCC(=O)N4CCC3)CC1	-32.2
CCOc1ccc(NC(=O)c2nc3ccccc3nc2-n2nc(C)cc2C)cc1	-98.5*
C[C@@H]1CCCCO[C@@H](CN(C)S(=O)(=O)c2ccc(Cl)cc2)[C@@H](C)CN([C@H](C)CO)C(=O)c2cc(NC(=O)Nc3ccc(C(F)(F)F)cc3)ccc2O1	43.8
COC(=O)/C=c1\sc2nc(N)nn2c1=O	-40.5
CCOC(=O)C(C)NC(=O)c1cc(-c2cccnc2)n[nH]1 (centres undefined)	12.0
NC(=O)CN1CCOCCOCCN(CC(N)=O)CCOCC1	-70.5*
O=C(c1ccncc1)N1CCCn2cnc(COCCO)c2C1	-2.4
Cc1nc(C)n(CCCn2cc(-c3ccnc4ccccc34)nn2)n1	1.3
Cc1nn(S(=O)(=O)c2ccccc2)c(C)c1Cc1csc2ccc(Cl)cc12	-89.0*
Cc1nn(-c2ccccc2)nc1C(=O)Nc1ccc2c(c1)OCCO2	6.7
CC(C)NC1CCc2c(ccc(=O)n2CCN(C)C)C1 (centres undefined)	27.9
COc1cccc(NC(=O)Nc2ccc3c(c2)C(=O)N(C)C[C@@H](OC)[C@H](C)CN[C@H](C)CO3)c1	20.2
O=C(Nc1cnn(-c2ncncc2N2CCSCC2)c1)NC1CCCCC1	18.5
SMILES	Tgondii IFNg
Cc1onc(-c2ccccc2)c1CNC(=O)c1ccccc1	29.2
C[C@H](CO)N1C[C@H](C)[C@H](CN(C)S(=O)(=O)c2ccc(Cl)cc2)OCCCC[C@H](C)Oc2ccc(NC(=O)Nc3ccc(C(F)(F)F)cc3)cc2C1=O	44.7
Cc1ccccc1-c1nc2cnccn2c1NCCC(=O)N1CCCC(C)C1 (centres undefined)	166.2
CCN(CC)CCn1cc(-c2cccc(O)c2)nn1	0.0
Cc1ccc(F)c(NC(=O)Nc2ccc(-c3cccc4[nH]nc(N)c34)cc2)c1	-75.0*
Cc1ccc(NC(=O)c2c(O)c3ccccc3[nH]c2=O)cc1F	335.9
Cc1ccc(C(=O)N2CCC3(CC2)Nc2cc(F)ccc2-n2cccc23)cc1C	44.6
COc1ccc(C(=O)Nc2ccc(-c3nc(Cn4cc(C)cn4)c(C)o3)cc2)cc1F	33.6
COc1nccnc1-c1cccc(C(=O)O)c1	4.9
O=C(Cn1ncc2c(N3CCCCCC3)ncnc21)NCc1ccc(F)c(Cl)c1	3.3
Cc1nc(-c2ccccc2)sc1-c1nc(-c2ccc(C(C)(C)C)cc2)no1	-77.0*
Cc1ccc2c(c1)CCCN2C(=O)CN(C)CCc1cn[nH]c1	4.2
CCc1ccc(S(=O)(=O)N2CCC3(CC2)NCCN=C3NCc2cccc(F)c2)cc1	11.2
Cc1ccc2c(c1)C(CC(=O)N1CCc3c(nc(C)nc3N(C)C)C1)C(=O)N2 (centres undefined)	4.2
C=CCN1C(=O)CC[C@H]2[C@@H]1CCN2S(=O)(=O)CC	-51.1
Cc1[nH]c(-c2ccc(F)cc2)nc1C(=O)O	-34.4
COc1cc(C(F)(F)F)cc(C(F)(F)F)c1C(N)=O	-50.5
C/C(=N\N=C1\NC(=O)C(CC(=O)Nc2ccc(Cl)cc2)S1)c1ccco1 (centres undefined)	-22.9
Cc1[nH]nc(C2NCCc3[nH]cnc32)c1Cl (centres undefined)	0.1
O=c1cc(CN2CCN(c3cccc(Cl)c3)CC2)c2cc(O)c(-c3ccccc3)cc2o1	33.4
C=CCN1C(=O)CCCC12CCCN(C(=O)Nc1cccc(C)c1)C2 (centres undefined)	12.2
Cc1ccc(S(=O)(=O)Nc2ccc3c(c2)C(=O)N([C@@H](C)CO)C[C@H](C)[C@@H](CN(C)S(=O)(=O)c2cccs2)OCCCC[C@@H](C)O3)cc1	-90.4*
CCN1c2cc(Cl)ccc2C(=O)NC12CCN(C(=O)Nc1ccc(OC)cc1)CC2	285.0
O=C(c1ccc(Cl)cc1)N1CCC2(CC1)Nc1ccccc1-n1cccc12	35.6
CCOc1ccc(-c2nc(CN(c3ccc(OC)cc3)S(=O)(=O)c3ccccc3C)c(C)o2)cc1	-31.4
SMILES	Tgondii IFNg
CS(=O)(=O)N1CCC2(CC1)CC(=O)N(CC1CCCO1)c1ccccc12 (centres undefined)	10.0
Cc1ccc(Nc2nc(C(=O)Nc3cc(Cl)ccc3C)nc3ccccc23)cc1	28.6
Cc1cccc(C(=O)NCCc2csc(-c3cccc(F)c3)n2)c1	-74.6*
O=c1[nH]c2cc(Cl)c(Cl)c([N+](=O)[O-])c2[nH]c1=O	16.6
Nc1ncnc2c1ncn2[C@H]1CC[C@@H](CO)O1	10.5
Cc1cc(C(=O)N2CC(=O)N(C3CCCCC3)CC(OCc3ccccc3)C2)nc(C)n1 (centres undefined)	10.4
CN1CCNC(=O)C12CCN(C(=O)c1ccccc1C(F)(F)F)CC2	-0.8
Cc1cc(C)n(Cc2nc(-c3ccc(NC(=O)c4ccc(F)cc4F)cc3)oc2C)n1	-84.8*
O=C1CN(/N=C/c2ccc(-c3ccc([N+](=O)[O-])cc3)o2)C(=O)N1	-75.8*
Cc1ccc(Nc2nc(C(=O)NCc3ccccc3)nc3ccccc23)cc1	13.9
Cc1noc2c1C1=NCCN1C(=O)N2CC(=O)N1CCOCC1	-8.9
COC[C@@]12COC[C@@H]1CN(CCOCc1ccccc1)C2	-32.0
